The text below walks through data of PubChem BioAssay (EPA / NIEHS).

Read-out in assay [1]: Tissue Factor, F3 (gene 2152)
In words: BSK_CASM3C_TissueFactor: BioMAP Diversity Plus: CASM3C Assay for Tissue Factor Biomarker Activity (AID 2283052).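 Also: cell surface tissue factor protein level read by ELISA.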 To be noted: primary human coronary artery smooth muscle cells; actives raise or lower the signal.

Read-out in assay [2]: Interferon-gamma inducible Protein 10 (IP10), CXCL10 (gene 3627)
In words: BSK_hDFCGF_IP10: BioMAP Diversity Plus: hDFCGF Assay for Interferon-gamma inducible Protein 10 (IP10) Biomarker Activity (AID 2283053). The following applies: primary human foreskin fibroblasts; actives raise or lower the signal. An outline of the steps: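 ELISA quantification of IP-10 after a 24 h chemical exposure of human dermal foreskin fibroblast primary cultures. Both increases and decreases versus DMSO fitted.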

Read-out in assay [3]: Urokinase-type plasminogen activator receptor (uPAR), PLAUR (gene 5329)
Briefly: BSK_CASM3C_uPAR: BioMAP Diversity Plus: CASM3C Assay for Urokinase-type plasminogen activator receptor (uPAR) Biomarker Activity (AID 2283054).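 Also: cell-surface uPAR protein level quantified by ELISA.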 The following applies: primary human coronary artery smooth muscle cells; actives raise or lower the signal.

Read-out in assay [4]: Vascular cell adhesion molecule 1 (VCAM1), VCAM1 (gene 7412)
In words: BSK_CASM3C_VCAM1: BioMAP Diversity Plus: CASM3C Assay for Vascular cell adhesion molecule 1 (VCAM1) Biomarker Activity (AID 2283055).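 Also: VCAM-1 protein level quantified by ELISA on the cells.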 To be noted: primary human coronary artery smooth muscle cells; actives raise or lower the signal.

Read-out in assay [5]: Collagen III, COL3A1 (gene 1281)
In words: BSK_hDFCGF_CollagenIII: BioMAP Diversity Plus: hDFCGF Assay for Collagen III Biomarker Activity (AID 2283056). The following applies: primary human foreskin fibroblasts; actives raise or lower the signal. The essentials: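 ELISA readout of Collagen III in human dermal (foreskin) fibroblasts, taken 24 h post-treatment. Gain or loss relative to DMSO vehicle fitted in both directions.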

Read-out in assay [6]: Epidermal growth factor receptor (EGFR), EGFR (gene 1956)
In words: BSK_hDFCGF_EGFR: BioMAP Diversity Plus: hDFCGF Assay for Epidermal growth factor receptor (EGFR) Biomarker Activity (AID 2283057). To be noted: primary human foreskin fibroblasts; actives raise or lower the signal. The essentials: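 EGFR levels by ELISA in human dermal fibroblast cultures, 24 h post-treatment, fitted bidirectionally versus DMSO. Parallel wells stained with sulforhodamine B to detect overt cytotoxicity.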

Read-out in assay [7]: Interleukin-8 (IL8), CXCL8 (gene 3576)
Briefly: BSK_hDFCGF_IL8: BioMAP Diversity Plus: hDFCGF Assay for Interleukin-8 (IL8) Biomarker Activity (AID 2283058). The following applies: primary human foreskin fibroblasts; actives raise or lower the signal. An outline of the steps: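 IL-8 levels read by ELISA at 24 hours after dosing human skin fibroblast cultures. Parallel SRB staining assessed overt cytotoxicity, and gain or loss of signal was fitted against DMSO control.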

A short description of assay [8]: BSK_hDFCGF_Proliferation: Cell Proliferation Assessment in the BioMAP Diversity Plus: hDFCGF Assay (AID 2283059).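 Also: curves fitted for both rise and fall of signal versus DMSO baseline.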 The following applies: primary human foreskin fibroblasts. The essentials: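 Total protein read at 560 nm after 0.1% SRB staining of TCA-fixed human skin fibroblasts, […]. Activity is fitted in both directions relative to DMSO as baseline.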

Read-out in assay [9]: Macrophage colony-stimulating factor (MCSF), CSF1 (gene 1435)
Briefly: BSK_hDFCGF_MCSF: BioMAP Diversity Plus: hDFCGF Assay for Macrophage colony-stimulating factor (MCSF) Biomarker Activity (AID 2283060). The following applies: primary human foreskin fibroblasts; actives raise or lower the signal. An outline of the steps: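 M-CSF levels read by ELISA at 24 h post-dosing in human skin fibroblasts. Parallel cultures stained with SRB assessed cytotoxicity at the same time point; response fitted in both directions against the DMSO baseline.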

The nature of assay [10]: BSK_hDFCGF_SRB: Viability Assessment in the BioMAP Diversity Plus: hDFCGF Assay (AID 2283061).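 Also: cells exposed to compound for 24 h before the read.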 The following applies: primary human foreskin fibroblasts. An outline of the steps: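 Viability was read as total protein: after 10% TCA fixation, wells were stained with 0.1% sulforhodamine B and read at 560 nm. Primary human foreskin fibroblasts were dosed for 24 h, with bidirectional fitting versus DMSO.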

Molecules are shown by their SMILES. Activity calls are given as the source filed them. The calls were made as follows: active = hit-call score of the fitted dose curve at least 0.9, where 1 is the maximum; inactive = score below 0.9.

Consider `Clc1ccc(C(c2ccc(Cl)cc2)C(Cl)Cl)cc1`, for which the AC50 was 26.4 µM (active) in assay [1]; 9.7 µM (active) in assay [2]; 36.7 µM (active) in [3]; 5.06 µM (active) in assay [5]; 12.2 µM (active) in assay [7]; 11.9 µM (active) in assay [8]. The concentration at half-maximal activity (AC50) in assay [9] is 7.94 µM (active); in [10], 9.91 µM (active). The outcome in assay [4] and in assay [6] was inactive.

With `Cc1ccc(N)cc1`, the outcome in assay [1], in assay [2], in [3], in assay [4], in assay [5] and in assay [6] was inactive. Also, the result in assay [7], in [8], in assay [9] and in [10] was inactive.

For the molecule `Clc1ccc(C(c2ccc(Cl)cc2)C(Cl)(Cl)Cl)cc1`, the AC50 in [1] is 33.2 µM (active); in [2], 14.1 µM (active); in assay [3], 20 µM (active); in [4] it was 20 µM (active); in assay [7], 27.3 µM (active); in assay [8], 5.38 µM (active). For the same molecule, the AC50 in assay [9] was 10.9 µM (active); in [10], 10.6 µM (active). In addition, in assay [6], the outcome was inactive.

Consider `CCN(CC)CCO`, for which the outcome in assay [1], in assay [2], in assay [3], in assay [4], in assay [5] and in [6] was inactive. The outcome in assay [7], in assay [8], in assay [9] and in assay [10] was inactive.

For the molecule `CCCCCCCCCCCCCN1CC(C)OC(C)C1` (centres undefined), the result in assay [1], in [2], in assay [3], in [4], in assay [5] and in assay [6] was inactive. Besides, the outcome in assay [7], in assay [9] and in assay [10] was inactive. In assay [8], the half-maximal activity concentration (AC50) was 0.541 µM (active).

On to `Cc1ccc([N+](=O)[O-])cc1`, for which the outcome in assay [1], in assay [2], in assay [3], in [4], in [5] and in assay [6] was inactive. The outcome in [7], in assay [8], in assay [9] and in assay [10] was inactive.

Regarding `Nc1ccc(Oc2ccc(N)cc2)cc1`, the result in assay [1], in [2], in assay [3], in assay [4], in assay [5] and in [6] was inactive. In addition, the result in [7], in assay [9] and in assay [10] was inactive. For the same molecule, the AC50 in assay [8] was 4.11 µM (active).

`CCC12COCN1COC2`: the outcome in assay [1], in assay [2], in assay [3], in assay [4], in [5] and in assay [6] was inactive. Further, the result in assay [7], in [8], in assay [9] and in assay [10] was inactive.

Regarding `CC(C)N(Cc1ccccc1)C(=O)C(C)(C)C`, the outcome in assay [1], in [2], in assay [3], in [4], in assay [5] and in assay [6] was inactive. Besides, the outcome in assay [7], in assay [8], in [9] and in assay [10] was inactive.

On to `CN(C)c1ccccc1`, for which the result in assay [1], in assay [2], in [3], in [4], in assay [5] and in [6] was inactive. Further, the outcome in assay [7], in assay [8], in assay [9] and in assay [10] was inactive.

On to `[O-][Cl+]O`, for which the outcome in assay [1], in [2], in [3], in [4], in assay [5] and in assay [6] was inactive. Besides, the outcome in assay [7], in assay [8], in assay [9] and in assay [10] was inactive.

Take `Cc1ccc(N=C=O)cc1N=C=O`: the result in [1], in [2], in assay [3], in [4], in assay [5] and in [6] was inactive. The result in assay [7], in [8], in assay [9] and in assay [10] was inactive.

Consider `c1ccc(NNc2ccccc2)cc1`, for which the outcome in [1], in [2], in assay [3], in [4], in assay [5] and in assay [6] was inactive. Further, the result in assay [7], in assay [8], in [9] and in assay [10] was inactive.

Regarding `Nc1ccc([N+](=O)[O-])cc1`, the outcome in [1], in assay [2], in assay [3], in assay [4], in [5] and in assay [6] was inactive. Also, the outcome in assay [7], in [9] and in assay [10] was inactive. In assay [8], the AC50 is 20 µM (active).

As for `c1ccc2c(c1)-c1cccc3cccc-2c13`, the result in assay [1], in assay [2], in [3], in [4], in [6] and in [7] was inactive. The result in assay [9] and in assay [10] was inactive. Also, the AC50 in [5] is 16.4 µM (active); in assay [8] it was 23.7 µM (active).

Consider `CCCCCOC(=O)c1ccccc1C(=O)OCCCCC`, for which the outcome in assay [1], in assay [2], in assay [3], in assay [4], in assay [6] and in assay [7] was inactive. The outcome in assay [8] and in assay [10] was inactive. The figures for the half-maximal activity concentration (AC50) in assay [5] and in [9] were 3.97 µM (active) and 9.05 µM (active), respectively.

`Nc1cc(Cl)cc(C(=O)O)c1Cl`: the result in assay [1], in assay [2], in [3], in assay [4], in assay [5] and in assay [6] was inactive. Also, the result in [7], in [8], in [9] and in assay [10] was inactive.

`CCCSC(=O)N(CCC)CCC`: the result in [1], in assay [2], in assay [3], in assay [4], in assay [5] and in assay [6] was inactive. Also, the outcome in assay [7], in assay [8], in assay [9] and in assay [10] was inactive.

Take `O=C(N[C@H](c1ccccc1)[C@@H]1CN2CCC1CC2)c1c(Cl)ccc(C(F)(F)F)c1Cl`: the result in assay [1], in [3], in [4], in assay [5], in assay [6] and in assay [7] was inactive. The outcome in assay [9] and in assay [10] was inactive. The AC50 in assay [2] was 16.3 µM (active); in [8] it was 26.5 µM (active).

Regarding `CCCCCCCCOC(=O)c1ccc(C(=O)OCCCCCCCC)c(C(=O)OCCCCCCCC)c1`, the outcome in assay [1], in assay [2], in [3], in [4], in [5] and in assay [6] was inactive. Also, the outcome in assay [7], in assay [8], in assay [9] and in [10] was inactive.

For `Cc1cc(N=Nc2ccccc2C)ccc1N`, the outcome in assay [1], in assay [3], in assay [4], in assay [6] and in assay [7] was inactive. In addition, the AC50 in assay [2] is 29.9 µM (active); in assay [5], 20 µM (active); in assay [8], 9.37 µM (active); in [9], 28.3 µM (active); in [10] it was 34.5 µM (active).
